# KB-V1 MDR tox: KB-V1 MDR subline cytotoxicity | KB-V1 MDR cells viability, CellTiter-Glo, 72 h | Potency, µM (titrated, usually from 46.1 µM), hits mostly cytotoxic | 3.4% of 400,000 active | AID 1347076; also: % is scaled to controls: 0 for no effect and ±100 for the full control effect; nearly all actives have a fitted effect of over 60% in size
#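 KB-V1 cells (P-gp-expressing MDR subline of KB-3-1) in phenol-red-free DMEM with 10% FBS were exposed to library compounds over a concentration series for 72 h at 37 degrees C. Viability read by CellTiter-Glo luminescence; concentration-effect curves fitted after normalization.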
# RORgamma inh: inhibitors of mouse ROR gamma transcriptional activity | Potency, µM (series often up to 53.6 µM), inactives show at the top dose activity change, negative = inhibition, usual class: inhibitors | 5.4% of 310,000 active | Drosophila S2 Gal4-RORgamma UAS-luciferase reporter, 20 h | P51450; also: % is scaled to controls: 0 for no effect and ±100 for the full control effect; nearly all actives have a fitted effect of over 60% in size
# Target sequence (P51450 whole entry, looked up, the tested form may be a part): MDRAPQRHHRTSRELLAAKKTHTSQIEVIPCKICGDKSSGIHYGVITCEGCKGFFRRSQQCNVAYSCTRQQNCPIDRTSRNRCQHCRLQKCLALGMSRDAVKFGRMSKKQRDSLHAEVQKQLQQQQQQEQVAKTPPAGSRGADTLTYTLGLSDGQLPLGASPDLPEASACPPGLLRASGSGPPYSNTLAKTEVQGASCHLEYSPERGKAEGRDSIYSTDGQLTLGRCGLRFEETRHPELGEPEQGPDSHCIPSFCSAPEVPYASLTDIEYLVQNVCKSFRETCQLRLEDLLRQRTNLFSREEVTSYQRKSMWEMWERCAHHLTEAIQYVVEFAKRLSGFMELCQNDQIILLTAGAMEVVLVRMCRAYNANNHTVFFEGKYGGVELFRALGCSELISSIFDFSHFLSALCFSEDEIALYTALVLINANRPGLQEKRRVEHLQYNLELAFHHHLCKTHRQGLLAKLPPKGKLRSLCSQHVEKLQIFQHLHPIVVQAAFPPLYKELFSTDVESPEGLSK
#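 Drosophila S2 cells stably expressing Gal4-DBD/mouse RORγ fusion under metallothionein promoter plus UAS-luciferase; compound 1 h, then 700 uM CuSO4 induction for 20 h at ambient temperature; inhibition read as reduced luminescence.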
# KB-3-1 tox: kills parental KB-3-1 adenocarcinoma cells | AID 1347075 | 1.4% of 400,000 active | KB-3-1 viability, CellTiter-Glo ATP luminescence, 72 h | Potency, µM (highest dose often 46.1 µM), hits mostly cytotoxic; also: % is scaled to controls: 0 for no effect and ±100 for the full control effect; nearly all actives have a fitted effect of over 60% in size
#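 KB-3-1 cells, DMEM (no phenol red) + 10% FBS; compound by pin transfer, 72 h, 37 °C. Readout: CellTiter-Glo luminescence after 10 min. Data normalized, curve-fitted.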
# MCF10A rereplic: induces DNA re-replication in MCF 10a normal breast cells; 2.9% of 350,000 active; Potency, µM (series often up to 46.1 µM), for inactives: top-dose activity, positive = re-replication, hits mostly activators; AID 624296; MCF 10A DNA re-replication, Hoechst nuclear intensity, 48 h; also: % of control where 0% means no effect; nearly all actives have a fitted effect of over 50% in size
# SW480 rereplic: DNA re-replication induction in SW480 cells; AID 624297; 1.8% of 340,000 active; Potency, µM (titrated, usually from 46.1 µM), for the others: at the top dose re-replication activation, usual class: activators; SW480 DNA re-replication, Hoechst DNA content imaging, 48 h; also: % of control where 0% means no effect; nearly all actives have a fitted effect of over 55% in size
#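 Readout is total intensity of Hoechst-stained nuclei, excited at 405 nm and collected at 500-530 nm. Compound treatment lasted 48 hr at 37 C in 5% CO2 before staining.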
# VP16 counter: inhibits Gal4-VP16 luciferase reporter, ROR gamma counter-screen. Drosophila S2 Gal4-VP16 UAS-luciferase, luminescence, 20 h. Potency, µM (highest dose often 53.6 µM), for inactives: at the top dose activity, negative = inhibition, most hits filed as inhibitors. 3.5% of 310,000 active;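 also: Gal4-VP16 expression switched on by copper sulfate through the metallothionein promoter; % is scaled to controls: 0 for no effect and ±100 for the full control effect; nearly all actives have a fitted effect of over 50% in size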
# * hit, by the source's call; i = inactive; ? = inconclusive; · = no result shown; ! = not active in a repeat; [ ] = dose if it differs, or a comment. In the library only some 10% were active in any assay of this set; here they are far more common. Calls follow the shape of the dose curve; as a rule, active = well fitted curve in the direction sought with a large enough effect; inconclusive = small, poorly fitted or top-dose-only effect, or another doubt; inactive = no such curve, though single readings can be large; an effect the other way counts as inactive or inconclusive. Potency is read from the fitted curve at half-maximal effect.
SMILES,KB-V1 MDR tox,RORgamma inh,KB-3-1 tox,MCF10A rereplic,SW480 rereplic,VP16 counter
Cc1cccc(C)c1-n1nnnc1C(c1ccnc2ccccc12)N1CCCN(C(=O)OC(C)(C)C)CC1 (centres undefined),i,·,?,·,·,·
Cc1ccc(C(=O)Nc2ccc3ccccc3n2)cc1,i,?,i,15.7%,1.4%,?
Cc1cccc(C)c1-n1nnnc1C(c1ccnc2ccccc12)N1CCN(c2ccccc2F)CC1 (centres undefined),16.4µM*,·,?,·,·,·
Cc1ccc(NS(=O)(=O)c2cccc(C(=O)N3CCN(c4ncccn4)CC3)c2)cc1,8.2µM*,·,i,?,4.7%,·
Cc1cccc(NC(=O)C2CCCN(c3cnccn3)C2)c1 (centres undefined),i,-0.6%,i,18.4µM*,?,-3.9%
NC(=S)n1[nH]c(-c2ccc([N+](=O)[O-])cc2)c(N=Nc2ccc(Cl)cc2)c1=O,i,0.398µM*,18.4µM*,-7.6%,16.6%,?
CCOc1ccc(S(=O)(=O)Nc2ccc(C(=O)N3CCCC3)cc2)cc1,i,-19.2%,i,-16.0%,2.5%,-4.6%
BrC(Br)C(Br)Br,·,0.6%,·,·,·,10.8%
COCCNC(=O)C1(C)CCN(C(=O)c2oc3ccccc3c2C)C1 (centres undefined),i,·,i,·,·,·
Cc1ccccc1CSCC(=O)N/N=C/c1cccs1,i,17.8µM*,i,14.4%,3.7%,-24.5%
COc1ccc(-c2noc(CSc3nnc(-c4ccccc4)n3C)n2)cc1,14.6µM*!,?,i,1.9%,-2.3%,?
COc1ccc(NC(=O)c2cc(-c3ccccn3)nc3ccccc23)c(OC)c1,i,·,i,11.8%,1.4%,·
CC1(C(=O)NS(=O)(=O)C2CC2)CCCN(C(=O)c2ccco2)C1 (centres undefined),i,·,i,·,·,·
Oc1ccc(N2CCN(c3ncnc4sc5c(c34)CCC5)CC2)cc1,i,-9.4%,i,13µM*,?,0.6%
O=Cc1ccc(-c2nc3ccccc3s2)o1,i,4.47µM*,i,2.8%,4.5%,7.94µM*
COc1ccc(CC2(CO)COc3ccccc3C2=O)cc1 (centres undefined),13µM*,·,?,?,16.4µM*,·
CCOC(=O)c1ccc2nc(C)cc(Nc3ccc(OC(C)C)cc3)c2c1,?,·,i,·,·,·
CCC(=O)Nc1ccc(S(=O)(=O)N2CCCCC2)cc1OC,i,15.0%,i,27.5%,-8.3%,-1.0%
COC(=O)c1ccc(OCC(O)CNC2CCCC2)cc1 (centres undefined),i,-21.4%,i,-0.2%,-1.4%,0.0%
CC(=O)O[C@H]1C(=O)[C@]2(C)[C@H]([C@H](OC(=O)c3ccccc3)[C@]3(O)C[C@H](OC(=O)[C@H](O)[C@@H](NC(=O)c4ccccc4)c4ccccc4)C(C)=C1C3(C)C)[C@]1(OC(C)=O)CO[C@@H]1C[C@@H]2O,18.4µM*,·,0.164µM*,93.2%,?,·
CC(N=Cc1cccc(O)c1O)c1ccccc1 (centres undefined),i,-34.4%,i,?,8.2µM*,-8.8%
Cc1ccc(S(=O)(=O)C[C@@H]2OC[C@H](C(C)C)N2S(=O)(=O)c2ccc(C)cc2)cc1,?,·,i,·,·,·
C[C@H]1C=CC(=O)C[C@H]1c1c(F)cccc1Cl,·,-3.7%,·,·,·,-13.8%
CCOC(=O)c1ccccc1NC(=O)c1cn(CC)c2nc(C)ccc2c1=O,i,11.2µM*,i,0.1%,-9.7%,?
O=C(N/N=C/c1ccccc1)c1ccc2c(c1)OCO2,i,?,i,-5.4%,-8.7%,11.2µM*
SMILES,KB-V1 MDR tox,RORgamma inh,KB-3-1 tox,MCF10A rereplic,SW480 rereplic,VP16 counter
Cc1ccc(-c2noc(-c3ccc(NC4CCCC4)c([N+](=O)[O-])c3)n2)cc1,i,·,i,·,·,·
COc1cccc(N2CC(O)=C(c3nc4ccccc4s3)C2=N)c1,3.26µM*,-36.1%,7.31µM*,?,3.66µM*,10.1%
COC(=O)CC(NC(=S)NC(=O)c1ccccc1)c1ccc(Br)cc1 (centres undefined),i,12.6µM*,i,2.5%,-23.5%,?
CC(C)(C)CC(C)(C)N1CNC(=S)NC1,i,10µM*,i,6.7%,-7.0%,?
CCCCn1c(NCc2cc(Cl)ccc2O)nc2ccccc21,13µM*,·,?,·,·,·
O=C1CC(C(=O)Nc2ccc(Cl)cc2[N+](=O)[O-])C2(CCCCC2)O1 (centres undefined),14.6µM*,-32.5%,i,9.1%,-23.0%,9.1%
COc1cc(C(CC(=O)NCc2ccc(F)cc2)N2Cc3ccccc3C2=O)cc(OC)c1OC (centres undefined),i,·,?,·,·,·
Cc1ccc2nc(NCc3ccco3)c(C=NCc3ccco3)c(=O)n2c1,i,33.0%,i,11.5%,-3.7%,-6.3%
O=C(c1ccc(Cl)cc1)N1CCN(c2ccnc3cc(Cl)ccc23)CC1,?,?,?,24.1%,0.5%,25.1µM*
COC(=O)c1cc(-c2ccc(Br)cc2)on1,i,-1.3%,i,0.9%,-1.6%,-2.6%
O=C(Cc1ccccn1)c1ccc(Cl)cc1,i,·,i,27.0%,-2.3%,·
CCCCOc1ccc(N2C(=O)C(C)CNC2=S)cc1 (centres undefined),i,·,i,1.3%,-3.0%,·
Cc1ccc(NS(=O)(=O)c2ccc(C(=O)N3CCCCCC3)cc2)cc1,4.61µM*,·,?,4.0%,1.8%,·
CCN1CCN(c2cc(C)c3cc(NC(=S)NCc4cccs4)ccc3n2)CC1,i,-22.1%,i,7.31µM*,?,0.9%
CC(=O)c1sc(NC(=O)CCS(=O)(=O)c2ccc(F)cc2)nc1C,i,·,i,·,·,·
CN1CCN(CC(=O)N2c3ccccc3C(C)(c3ccc(Cl)cc3)CC2(C)C)CC1 (centres undefined),i,-30.0%,?,1.8%,?,-9.6%
C=CCCCCCCCCC(=O)OC,·,-1.3%[10 µM],·,2.2%,-2.0%,4.5%
Cc1ccc(S(=O)(=O)Nc2ccc3nc(C)sc3c2)cc1,?,?,i,-3.3%,-1.7%,?
O=C(CSc1ccc2nnc(-c3cccnc3)n2n1)NCc1ccco1,i,-16.8%,i,-0.6%,-20.1%,?
Cc1ccc2cc(C#N)c(NCc3ccccc3)nc2c1,i,13.5%,i,9.2µM*,?,-3.4%
O=C(Nc1cccc(Cl)c1)c1cc2c(=O)[nH]c3ccccc3c2s1,i,·,i,·,·,·
CCOC(=O)c1c(N)sc(C(O)(C(F)(F)F)C(F)(F)F)c1-c1ccc(F)cc1,i,-25.7%,i,-189.3%[0.0737 µM],18.4µM*,?
CCc1cc2c(nc1CC)CCN(CC/C(C)=N/OCC[C@@H]1C=C[C@H](OC(C)=O)[C@H](COC(C)=O)O1)C2,·,-2.9%[10 µM],·,·,·,-5.6%[10 µM]
